Screens deposited in PubChem BioAssay by National Center for Advancing Translational Sciences (NCATS).
Shown are actives, neighbours in structure and some others; about 2.8% of the full set was active somewhere.
HEK293 tox = cytotoxic in the GLP-1 receptor inverse agonist counter-screen | hit rate 0.13% among 410,000 | HEK293 cAMP-luciferase reporter cells, luminescence, 24 h | Potency, µM (top dose mostly 38.3 µM), for inactives: top-dose activity change, negative = inhibition, hits mostly inhibitors;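 note: loss of luciferase light is scored as toxicity; potency is the fitted concentration of half-maximal effect; % is set by controls: 0 for no effect and ±100 for the full control effect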
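MLSMR compounds, 24 hr on cells at 37 deg C/5% CO2; luminescence after luciferase reagent (12 min RT). Inhibition counted as the undesired cytotoxic outcome.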
GLS inh = blocks human kidney-isoform glutaminase activity. O94925. GLS enzymatic activity, qHTS titration. Potency, µM (highest dose often 45.5 µM), for the others: at the highest dose activity change, negative = inhibition, actives largely listed as inhibitors. hit rate 0.21% among 410,000; note: potency is the fitted concentration of half-maximal effect; % is set by controls: 0 for no effect and ±100 for the full control effect
Target sequence (O94925 whole entry, looked up, canonical isoform): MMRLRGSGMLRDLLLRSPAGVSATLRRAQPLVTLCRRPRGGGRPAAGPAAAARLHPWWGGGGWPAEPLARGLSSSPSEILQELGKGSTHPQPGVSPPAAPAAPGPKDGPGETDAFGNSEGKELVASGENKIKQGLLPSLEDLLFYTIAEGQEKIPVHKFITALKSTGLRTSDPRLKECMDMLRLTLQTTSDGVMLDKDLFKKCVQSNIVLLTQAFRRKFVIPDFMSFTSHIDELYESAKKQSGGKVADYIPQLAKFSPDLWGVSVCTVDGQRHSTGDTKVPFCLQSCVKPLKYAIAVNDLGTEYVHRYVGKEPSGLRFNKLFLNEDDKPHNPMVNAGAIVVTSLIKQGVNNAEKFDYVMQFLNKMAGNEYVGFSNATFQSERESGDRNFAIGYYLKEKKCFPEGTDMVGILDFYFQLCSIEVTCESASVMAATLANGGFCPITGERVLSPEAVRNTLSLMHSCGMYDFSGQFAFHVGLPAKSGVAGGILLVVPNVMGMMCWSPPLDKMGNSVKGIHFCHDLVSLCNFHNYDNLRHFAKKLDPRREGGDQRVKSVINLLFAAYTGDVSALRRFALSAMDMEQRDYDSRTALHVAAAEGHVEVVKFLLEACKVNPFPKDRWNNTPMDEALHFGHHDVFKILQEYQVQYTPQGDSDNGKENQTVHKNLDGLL
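Coupled fluorescence readout: glutamate oxidase/HRP/Amplex Red detect glutamate formed by hKGA from L-glutamine (1 mM solution added). Buffer 45 mM KH2PO4 pH 8.2, 0.02% Tween-20; reads at t0 and 30 min RT.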
GLP-1R inv ag = GLP-1 receptor (human) inverse agonism | HEK293 GLP-1R CRE-luciferase, luminescence, 24 h; GLP-1R form is constitutively active | Potency, µM (highest dose often 38.3 µM), for the others: at the top dose activity change, negative = inhibition, actives largely listed as inhibitors | hit rate 1.6% among 410,000; note: potency is the fitted concentration of half-maximal effect; % is set by controls: 0 for no effect and ±100 for the full control effect; nearly all actives have a fitted effect of over 55% in size
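HEK293 cells stably co-expressing a cAMP-responsive luciferase reporter and constitutively active GLP-1R were seeded, incubated 12 h, then exposed to compounds for 24 h at 37 C. Luminescence was read 12 min after detection reagent; inverse agonists lower signal.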
KCNH2 WT inh = inhibitors of human wildtype KCNH2 potassium channel; U2OS, BacMam KCNH2, thallium flux FluxOr; stronger effect = lower value; Q12809; activity change, % at 1.84 µM; hit rate 0.37% among 340,000;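 active = maximum activity change below -70%; inconclusive = maximum activity change between -70% and -50%; inactive = maximum activity change above -50%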; note: % is set by controls: 0 for no effect and ±100 for the full control effect
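U2OS cells were transduced with wild-type KCNH2 virus (2.03 x 10^8 / mL) for 4 h at room temperature, then cultured overnight at 37 C. Thallium flux was read with FluxOr dye. Rate constants were normalized to DMSO controls.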
GLP1R ag = activates the human GLP-1 receptor; Potency, µM (highest dose often 45.6 µM), for the others: at the highest dose activation, hits mostly activators; hit rate 0.007% among 380,000; HEK293 GLP-1R CRE-luciferase, luminescence, 4-6 h; cells express a hypersensitive GLP-1R form; P43220; note: potency is the fitted concentration of half-maximal effect; % of control where 0% means no effect
KCNH2 3.1 inh = blocks the human KCNH2 3.1 channel isoform; U2OS KCNH2 3.1, thallium flux FluxOr; stronger effect = lower value; activity change, % (tested at about 1.8 µM); hit rate 0.95% among 340,000;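 active = maximum activity change below -70%; inconclusive = maximum activity change from -70% to -50%; inactive = maximum activity change above -50%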;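 note: thallium influx rate constant from kinetic fluorescence after stimulation buffer; % is set by controls: 0 for no effect and ±100 for the full control effect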
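U2OS cells transduced with KCNH2 3.1 mutant virus (1.77 x 10^8 /mL, 4 h), plated overnight at 37 C, loaded 45 min with FluxOr dye plus Red40 quencher. Thallium flux rate constant from kinetic reads after stimulation buffer, normalised to controls.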
Numbers without * were called inactive; i = inactive; ? = inconclusive; . = no result shown; ! = a repeat was not active; [ ] = dose if it differs, or a comment. Unless noted, calls come from the whole dose curve; as a rule, active = well fitted curve in the direction sought with a large enough effect; inconclusive = small, poorly fitted or top-dose-only effect, or another doubt; inactive = no such curve, though single readings can be large; an effect the other way counts as inactive or inconclusive.

SMILES	HEK293 tox	GLS inh	GLP-1R inv ag	KCNH2 WT inh	GLP1R ag	KCNH2 3.1 inh
COC(=O)NC(NC(=S)Nc1ccc([N+](=O)[O-])cc1)C(Cl)(Cl)Cl (centres undefined)	?	-4%	11µM*	0	-36%	4
Oc1csc(Cc2nc(-c3ccccc3F)cs2)n1	?	3%	?	-1	10%	5
COc1ccc(-c2cc(C(=O)N3CCN(c4ccccc4OC)CC3)c3cc(C(C)C)ccc3n2)cc1	-17%	-14%	8.9µM*	.	.	.
O=c1c2ccccc2nc(/C=C/c2ccccc2)n1-c1ccccc1O	-29%	-5%	?	-3	9%	18
COC(=O)C1=C(c2cc3ccccc3s2)C[C@@H]2CC[C@H]1N2C(=O)NCc1ccc(C(F)(F)F)cc1	-3%	-2%	4µM*	2	-5%	-9
C[C@]12CC[C@@H]3c4ccc(OC(=O)N(CCCl)CCCl)cc4CC[C@H]3[C@@H]1CC[C@@H]2OP(=O)(O)O	.	3%	.	.	1%	.
CCCCCN1C(C(=O)c2ccccc2)=C(NC(=O)c2ccc(OC)c(OC)c2)c2ccccc2S1(=O)=O	84%	-3%	10µM*	.	.	.
O=S(=O)(NC1CC(NS(=O)(=O)OCC(Cl)(Cl)Cl)C2CCCCC12)OCC(Cl)(Cl)Cl (centres undefined)	-24%	-6%	?	-15	4%	-10
CCOC(=O)Nc1ccc2c3c(cccc13)-c1ccccc1-2	336%	-1%	?	-4	1%	-12
COc1ccc2c3c1OC1C(O)C=CC4[C@@H](C2)NCC[C@]314 (some centres undefined)	.	0%[99.4 µM]	.	.	-3%[96 µM]	.
N#Cc1ccccc1Cn1cc(C(=O)C2CC2)c2ccccc21	1%	-3%	?	-3	11%	-9
COC(=O)C1=C(c2ccc(OCc3ccccc3)cc2)C[C@@H]2CC[C@H]1N2C(=O)NCc1ccccc1OC	4%	-1%	13µM*	-7	5%	-7
COc1cccc(C(C)(O)c2nc(-c3cccc(F)c3)cs2)c1 (centres undefined)	1%	11%	?	.	-3%	.
COC(=O)C1=C(c2ccccc2OCc2ccccc2)C[C@@H]2CC[C@H]1N2C(=O)NCCc1ccc(F)cc1	-23%	4%	22µM*	1	-2%	-48
CC[C@@H](O)C(C[C@@H](C)N(C)C)(c1ccccc1)c1ccccc1	.	13%[99.4 µM]	.	.	0%[96 µM]	.
CN(C)CCCNC(=S)Nc1ccc(-c2ccccc2)cc1	?	28%	11µM*	18	0%	-29
CCc1ccc(OCC(=O)NC(NC(=S)Nc2ccccc2)C(Cl)(Cl)Cl)cc1 (centres undefined)	?	-5%	4µM*	-9	4%	8
O=C(CCCN1C(=O)/C(=C\c2ccccc2)SC1=S)N1CCOCC1	?	-1%	?	8	-11%	9
Cc1nc2scc(-c3ccccc3)c2c(=O)n1N=C1C=CC(=O)C=C1	?	3.2µM*	-11%	-3	7%	13
COc1ccc(NC(=S)NC(NC(=O)CF)C(Cl)(Cl)Cl)cc1[N+](=O)[O-] (centres undefined)	1%	7%	-9%	1	4%	0
CN(C)[C@@H]1C(=O)C(C(N)=O)=C(O)[C@@]2(O)C(=O)C3=C(O)c4c(O)cccc4[C@@](C)(O)C3[C@H](O)C12 (some centres undefined)	4%	10µM*!	-13%	-3	-5%	6
CCN1CCN(Cc2ccccc2C)CC1	5%	-6%	1%	-14	6%	3
CC1CCC(C(C)C)C(OC(=O)Cn2c(-c3ccc(Br)cc3)[n+](C)c3ccccc32)C1 (centres undefined)	?	-16%	?	-104*!	7%	?
C=CCn1c(O)c(C=NC2CCN(Cc3ccccc3)CC2)c(=O)[nH]c1=O	2%	-4%	8%	4	-1%	-10
COC(=O)C1=C(c2ccc(Cl)c(C(F)(F)F)c2)C[C@@H]2CC[C@H]1N2C(=O)N1CCC(O)(c2ccc(Cl)cc2)CC1	-11%	-6%	8.9µM*	-8	-3%	8
SMILES	HEK293 tox	GLS inh	GLP-1R inv ag	KCNH2 WT inh	GLP1R ag	KCNH2 3.1 inh
CN(C)CCCNCC(=O)Nc1ccc(Cl)cc1C(=O)c1ccccc1	2%	9%	-28%	-10	4%	-14
Nc1ccc(CCN2CCN(c3cccc(C(F)(F)F)c3)CC2)cc1	-5%	1%	?	9	11%	-72*
O=C(c1ccc(C(F)(F)F)cc1)C1CCCN(C2CCSCC2)C1 (centres undefined)	4%	-1%	?	-38	10%	-36
Cn1c(SSc2ccc(-c3cccnc3)n2C)ccc1-c1cccnc1	?	-10%	?	-10	8%	-19
CCOC(=O)C1CCN(Cc2ccc(Cl)nc2)CC1	-10%	20%	12%	-74*	9%	-3
CCC(=O)c1cn(Cc2ccccc2C#N)c2ccccc12	-15%	0%	10µM*	-5	6%	18
Cc1ccc(-c2nnc(Nc3ccc(Br)cc3)c3ccccc23)cc1S(=O)(=O)NCc1nc2ccccc2[nH]1	0%	-1%	?	.	.	.
CCCCc1ccc(C2C3=C(CC(C)(C)CC3=O)NC3=C2C(=O)c2ccccc23)cc1 (centres undefined)	?	2%	3.5µM*	-5	-2%	?
O=c1cc(C(F)(F)F)c2cc3c4c(c2o1)CCCN4CCC3	i	0%	4%	-72*	-3%	-109*
O=c1c(C=NCc2cccs2)c(O)n(C2CCCCC2)c(=O)n1C1CCCCC1	13%	5%	?	5	-2%	-21
Fc1ccc(CNCCc2ccc3c(c2)OCO3)cc1	-10%	-3%	-24%	10	-5%	27
Cn1cc(C=C2C(=O)NC(=O)NC2=O)c2ccccc21	5%	-1%	66%	-14	6%	-11
COc1ccc2[nH]c(C)c(CCNCc3cc(OC)c(OC)c(OC)c3)c2c1	-2%	?	?	-10	-1%	-3
C/C(CC(=O)Nc1ccc(Cl)c(C(F)(F)F)c1)=N\NC(N)=S	?	?	10µM*	-4	2%	7
CC(C)COP(=O)(OCC(C)C)C(Nc1ccccc1)c1ccccc1 (centres undefined)	?	10%	11µM*	-1	5%	-7
Cn1c(O)c(C=NC2CC3CCC2(C)C3(C)C)c(=O)[nH]c1=O (centres undefined)	-2%	0%	13%	-15	-4%	-7
